Hits are enriched below; roughly 7.9% of the tested compounds scored in any of these assays.
LASV entry inh – qHTS for Inhibitors of binding or entry into cells for Lassa Virus | Lassa virus pseudotype entry inhibition, cell reporter | Potency, µM (titrated, usually from 37.9 µM), without a hit: at the top dose activity change, negative = inhibition, actives largely listed as inhibitors | hit rate 1.2% among 300,000 | AID 540256, 2011; calls by dose curve; tested in HEK293 cells; note: potency is the fitted concentration of half-maximal effect; nearly all actives have a fitted effect of over 50% in size
FMDV inh – High Throughput Screening for Foot and Mouth Disease Virus Antivirals; FMDV antiviral cell-based qHTS; Potency, µM (doses to about 57.9 µM), for the others: top-dose activity change, negative = inhibition, actives largely listed as inhibitors; hit rate 1.2% among 410,000; calls by dose curve; tested in HEK293T cells; note: read-out not given here; potency is the fitted concentration of half-maximal effect; nearly all actives have a fitted effect of over 45% in size
HCV inhibitor – qHTS Assay for Inhibitors of Hepatitis C Virus (HCV) | Huh7.5.1 HCVcc-Cre infection, luciferase reporter, 44 h | Potency, µM (titrated, usually from 41.8 µM), for inactives: at the top dose activity change, negative = inhibition, actives largely listed as inhibitors | hit rate 3.4% among 340,000 | AID 651820, 2012; active = well fitted inhibition curve with a large enough effect; inconclusive = small, poorly fitted or top-dose-only effect, or another doubt; inactive = no such curve, though single readings can be large or run the other way; note: potency is the fitted concentration of half-maximal effect
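Reporter virus HCVcc-Cre (~0.5 moi) infects cells exposed to compound; seeding density 1,000 cells/well with 4 h settling beforehand. Luminescence, 15 sec read, taken 44 h post-infection following a 15 min RT substrate incubation.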
HCMV antiviral – qHTS Assay for inhibitors of the human cytomegalovirus (HCMV). HFF cells, HCMV-luciferase reporter, 72 h; stronger effect = lower value. activity change, negative = inhibition, % at 57.5 µM. hit rate 4.5% among 410,000. AID 1259415, 2018; in the data active = activity change below about -60%; inconclusive = no clear call, values can overlap the other calls; inactive = above about -39%
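HFF cells seeded 16 h at 37C, treated with compounds, infected with luciferase-reporter HCMV at MOI 1 PFU/cell; luciferase read at 72 h post infection, normalized to buffer-only and Salinomycin controls.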
Marburg entry inh – qHTS for inhibitors of binding or entry into cells for Marburg Virus; Marburg virus pseudotyped entry inhibition, cell reporter; Potency, µM (doses to about 37.8 µM), for the others: top-dose activity change, negative = inhibition, most hits filed as inhibitors; hit rate 1.8% among 300,000; AID 540276, 2011; calls by dose curve; tested in HEK293 cells; note: potency is the fitted concentration of half-maximal effect
Active calls of the source: *; ? = inconclusive; . = no result given; + = active, no number; ! = not active in a repeat; [ ] = remark or other dose. % is set by controls: 0 for no effect and ±100 for the full control effect.

SMILES | LASV entry inh | FMDV inh | HCV inhibitor | HCMV antiviral | Marburg entry inh
CCCNC(=O)Cn1nc(-c2ccc(F)cc2)c2cnc3ccc(F)cc3c21 | ? | -4% | . | 16 | .
Cc1ccccc1C(=O)Nc1cc(-c2cc(C(C)(C)C)oc2C)nn1C | -11% | -29% | ? | -63* | ?
COc1ccc(CNC(=O)c2ccc3c(c2)N=C(C)c2c(C)ccc(C)c2S3)cc1 | ? | ? | . | -6 | ?
Cc1noc(C)c1CN1CCN2C=C(C(=O)NCCCc3ccccc3)OC2=NC1=O | . | . | . | 10 | .
Cc1oc(-c2ccccc2Cl)nc1CSc1nc2c(c(=O)[nH]1)CCC2 | -2% | 22µM* | 1%[8.37 µM] | -15 | 26%
c1ccc(C2=NOC(c3nnc(-c4ccccc4)o3)C2)cc1 (stereo not given) | . | 33% | 12% | 0 | .
COc1cc(/C=C2\CCC/C(=C\c3ccc(O)c(OC)c3)C2=O)ccc1O | ? | ? | 13µM* | -101* | ?
Cc1nc(C)c(-c2csc(Nc3cccc(O)c3)n2)s1 | -16% | 32% | 25µM* | 38 | ?
CCOC(=O)c1cc(-c2ccccc2)n(-c2cccc(C(=O)Nc3ccc(OC)cc3)c2)c1C | -1%[46.1 µM] | 0% | . | + | .
Cc1ccc(C(=O)CSc2nnc3c4ccccc4nc(C(C)(C)C)n23)cc1 | ? | -17% | ? | ? | 6.3µM*
O=C(NC1CCCCC1)c1ccc(S(=O)(=O)NCc2ccco2)cc1 | -17% | 26% | 12% | 89 | 3%
COc1cccc(/C=N/Nc2nc(N3CCCC3)nc(N3CCCC3)n2)c1O | 16% | . | -29% | -35 | 26µM*
CCCN(C(=O)c1cc2c(=O)n(CC)c3ccccc3c2s1)c1ccccc1F | 3%[46.1 µM] | -27% | . | -9 | -16%[46.1 µM]
CCOC(=O)c1sc(=S)n(C)c1NC(=O)c1ccc(C(C)(C)C)cc1 | ? | 25µM* | -18% | -73* | 14µM*
Brc1ccc(-c2cn3ccccc3n2)s1 | ? | -65% | 8.9µM* | -11 | ?
COc1ccc(-c2coc3c(C(=O)NCCc4ccccc4)cccc23)c(C)c1 | . | -22% | . | -27 | .
CCCc1[nH]nc2c1[C@@H](c1cccc(OC)c1)C(C#N)=C(N)O2 | . | . | . | . | 4%
CS(=O)(=O)c1cccc(Nc2cc3c(cn2)cc(-c2ccccc2)n3Cc2ccccc2)c1 | . | . | . | 15 | .
Cc1cc(C(=O)Nc2ccc(N3CCCCC3)cc2)no1 | 11µM* | -51% | -11% | 17 | ?
CCCCOc1ccc(-n2nc(C)cc2C)nn1 | 30% | 18% | 9% | -82* | 16%
Cc1ccc(S(=O)(=O)CCSc2nc(C)cc(C(F)(F)F)c2C#N)cc1 | ? | ? | ? | -71* | -47%
Cc1ccc(NC(=O)NCC2CCN(Cc3cccc(Cl)c3)CC2)cc1Cl | -17% | ? | -24% | -92*! | ?
Cc1cc(OCC(=O)Nc2cccc(S(=O)(=O)N3CCCCC3)c2)ccc1Cl | . | -23% | ? | -6 | .
Nc1nonc1-c1nc2ccccc2n1CC(=O)Nc1cccc(C(F)(F)F)c1 | -27%[46.1 µM] | ? | . | -12 | ?
CCC(C)(C)C1CCc2[nH]nc(C(=O)NC3CCCC3)c2C1 (stereo not given) | . | 0% | 3% | 40 | .
SMILES | LASV entry inh | FMDV inh | HCV inhibitor | HCMV antiviral | Marburg entry inh
COc1ccc(-c2nc3cnc(N(C)C)nc3n(C)c2=O)cc1 | . | 36% | . | . | .
CCN1CCCC1CN(Cc1cc2ccc(C)cc2[nH]c1=O)C(=S)Nc1cccc(OC)c1 (stereo not given) | ? | 0% | ? | -32 | 10µM*
CN(C)CCN(C(=O)c1ccc2ccccc2c1)c1nc2ccc(Br)cc2s1 | . | -1% | 9% | 0 | .
CCc1nc2ccc(C(=O)NCCOc3ccc(OC)cc3)cn2c1N(CCN(C)C)CC1CC1 | . | -18% | . | -64* | .
O=C(Nc1cccc(C(=O)O)c1)/C(=C\c1ccccc1Cl)NC(=O)c1ccco1 | ? | -12% | -11% | 40 | 1%
COc1ccccc1-n1c(CNC(=O)c2ccco2)n[nH]c1=S | 27%[46.1 µM] | 3% | 8% | 8 | ?
COC(=O)[C@]1(C)CCC[C@@]2(C)C3CC[C@]4(OC(C)=O)C[C@@]3(CCC21)CC4=O (stereo not given in full) | . | ? | ? | -23 | .
O=C(NCCn1ccc2ccccc21)c1ccc(S(=O)(=O)N2CCCCC2)cc1 | . | ? | ? | -67* | .
CC(=NNC(=S)N1CCC1)c1ccccn1 | ? | 11% | 1.3µM* | -101* | ?
Cc1nc2cc(NC(=O)c3ccc([N+](=O)[O-])s3)ccc2s1 | ? | 11% | ? | -94* | ?
COc1ccc(-c2n[nH]c3c2C(c2ccc(O)cc2)N(c2ccc(Br)cc2)C3=O)cc1 (stereo not given) | -1%[46.1 µM] | 32µM* | . | -21 | -8%[46.1 µM]
C/C(N)=C(/C#N)C(=O)CSc1cc(Cl)ccc1Cl | -1% | -2% | 14% | 5 | 2%
NC(=O)c1ccccc1NC(=O)NC1CCCCC1 | -8% | 4% | 13% | -2 | 3%
CN(C)CCC(c1ccc(Br)cc1)c1ccccn1 (stereo not given) | ? | 11% | ? | ? | 11µM*!
CCOc1cc(C=O)ccc1O | . | -11% | 12% | 20 | .
O=C(Nc1cc(Cl)ccn1)C1CCN(S(=O)(=O)c2cccs2)CC1 | ? | ? | ? | -73* | ?
Cc1cccc(OCc2nc(C#N)c(NCc3ccc4c(c3)OCO4)o2)c1 | 4% | -10% | ? | 1 | -21%
COc1cc(/C=C2/CCC/C(=C\c3cc(O)c(OC)c(Cl)c3)C2=O)cc(Cl)c1O | ? | ? | 11µM* | -100* | ?
COCc1[nH]nc2c1[C@@H](c1ccnc3ccccc13)C(C#N)=C(N)O2 | . | . | . | . | -15%
CCOc1ccccc1C(=O)Nc1ccccc1C(N)=O | -1% | 0% | 4% | -6 | -24%
Cc1cc(C)cc(N(C(=O)c2csnn2)C(C(=O)NC2CCCCC2)c2ccccn2)c1 (stereo not given) | -4% | 20% | 6% | -4 | -22%[46.1 µM]
Cc1ccc(CN2c3ccccc3-c3nc(SCC(=O)Nc4c(C)cc(C)cc4C)ncc3S2(=O)=O)cc1 | ? | -9% | . | 11 | .
COc1ccc(CCN(C)C(=O)c2cccc(S(=O)(=O)N3CCN(c4ccc(F)cc4)CC3)c2)cc1OC | . | ? | 2.8µM* | ? | .
Cc1ccc(-c2c[n+](CC(=O)Nc3cc(=O)n(C)c(=O)n3C)c3n2CCC3)cc1 | 11% | 0% | 9% | -68* | 4%
O=C(Nc1ccncc1)c1ccc(-c2ccccc2)cc1 | . | -17% | 10µM* | -77* | .

Compound activity as filed in PubChem.
